“And” between values parts separate entries of the source, which are not always exact repeats. Identical values can stand only once. Records with an inconclusive call do not appear. Unmarked numbers belong to inactive results. Calls come from the whole dose curve; as a rule, active = well fitted inhibition curve with a large enough effect; inconclusive = small, poorly fitted or top-dose-only effect; inactive = flat fitted curve, though single readings scatter.
test: qHTS profiling for inhibitors of Plasmodium falciparum proliferation (AID 504749);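 note: 0% = DMSO vehicle and full inhibition = artemisinin control; nearly all actives have a fitted effect of over 60% in size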; settings: P. falciparum in erythrocytes, SYBR Green DNA, 72 h; at 12.8 µM (top of the series); parasite line A
Outline: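 In a 72 h erythrocytic culture (37 C, humidified, 5% CO2) at 2.5% hematocrit and 0.3% starting parasitemia, compounds were tested; SYBR Green I in detergent lysis buffer stained parasite DNA overnight.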

Compound | activity, negative = inhibition [%]
CCOc1ccc2ccccc2c1C(=O)N[C@@H]1C(=O)N2[C@@H]1SC(C)(C)[C@@H]2C(=O)O | 11.5
Nc1ccc(S(=O)(=O)NC(=O)c2ccccc2)cc1 | 10.4
CCCCN(CCCC)CCCOC(=O)c1ccc(N)cc1 | -10.5
CC(=O)c1ccc2c(c1)N(CCCN(C)C)c1ccccc1S2 | 7.32
C#CCN(C)Cc1ccccc1 | 7.21

same assay, conditions: P. falciparum in erythrocytes, SYBR Green DNA, 72 h; at 12.8 µM (top of the series); parasite line B

Compound | activity, negative = inhibition [%]
CCOc1ccc2ccccc2c1C(=O)N[C@@H]1C(=O)N2[C@@H]1SC(C)(C)[C@@H]2C(=O)O | -19.5
Nc1ccc(S(=O)(=O)NC(=O)c2ccccc2)cc1 | 13.1
CCCCN(CCCC)CCCOC(=O)c1ccc(N)cc1 | 3.88
CC(=O)c1ccc2c(c1)N(CCCN(C)C)c1ccccc1S2 | -24.3
C#CCN(C)Cc1ccccc1 | -0.897

same assay, conditions: P. falciparum in erythrocytes, SYBR Green DNA, 72 h; at 28.7 µM (top of the series); parasite line A

Compound | activity, negative = inhibition
Cc1cc(CC(=O)O)n(C)c1C(=O)c1ccc(Cl)cc1 | -8.03% and -6.63%
O=C(O)c1ccccn1 | 0.929%
CCCCC(CC)COC(=O)c1ccccc1O (stereo not drawn) | 5.45%
CCC(=O)c1ccc(O)cc1 | 12.2%
NCCNCCNCCN | 4.28%
C[C@](N)(Cc1ccc(O)cc1)C(=O)O | 4.44%
O=C1NC(=O)[C@@]2(CCOc3ccc(F)cc32)N1 | 7.16%
CC(C)(C)C(=O)NCCCC(=O)O | 13.3%
NCCNCCNCCNCCN | 12.5%
[O-][n+]1cccc(CO)c1 | -0.247%
O=C1c2c(O)cccc2Cc2cccc(O)c21 | 14.6%
CCC(=O)Nc1ccc(O)cc1 | 11.9%
Cc1cc(O)cc2c1O[C@](C)(CCC[C@H](C)CCC[C@H](C)CCCC(C)C)CC2 | -4.03%
Cc1ncc(COP(=O)(O)O)c(C=O)c1O | -4.1%
CC1(C)[C@@H]2CC[C@@]1(C)C(=O)C2 | 5.82%
O=C(O)COc1nn(Cc2ccccc2)c2ccccc12 | 1.43%
O=S(=O)(O)NC1CCCCC1 | 2.07%
COc1ccc(S(=O)(=O)Nc2nnc(CC(C)C)s2)cc1 | 3.77% and -5.99%
O=C1OC(OC(=O)c2cccnc2Nc2cccc(C(F)(F)F)c2)c2ccccc21 (stereo not drawn) | -4.18%
CC1(C)CO[C@@H](CC(=O)O)CN1 | 1.48%
O=Cc1ccccc1C=O | -1.21%
O=C(O)[C@@H]1CSCN1 | 8.72%
CC(=O)Nc1ccc(/C=N/NC(N)=S)cc1 | 9.12% and 9.39%
Cc1cccc(Nc2cc(Cl)nc(SCC(=O)O)n2)c1C | 11.5%
NCC(=O)CCC(=O)O | 2.38%
O=c1cc[nH]c(=S)[nH]1 | 1.45%
O=C(O)c1ccccc1-c1ccc(C(F)(F)F)cc1 | 11.3%
CC(=O)CCC(=O)O | 10.3%
OCC(O)CN1CCN(c2ccccc2)CC1 (stereo not drawn) | 5.92%

same assay, conditions: P. falciparum in erythrocytes, SYBR Green DNA, 72 h; at 28.7 µM (top of the series); parasite line B

Compound | activity, negative = inhibition
Cc1cc(CC(=O)O)n(C)c1C(=O)c1ccc(Cl)cc1 | -3.67% and -0.286%
O=C(O)c1ccccn1 | -26.4%
CCCCC(CC)COC(=O)c1ccccc1O (stereo not drawn) | -0.719%
CCC(=O)c1ccc(O)cc1 | 2.42%
NCCNCCNCCN | 2.86%
C[C@](N)(Cc1ccc(O)cc1)C(=O)O | 11.9%
O=C1NC(=O)[C@@]2(CCOc3ccc(F)cc32)N1 | 9.22%
CC(C)(C)C(=O)NCCCC(=O)O | -4.47%
NCCNCCNCCNCCN | -2.06%
[O-][n+]1cccc(CO)c1 | 11.6%
O=C1c2c(O)cccc2Cc2cccc(O)c21 | -4.21%
CCC(=O)Nc1ccc(O)cc1 | -3.83%
Cc1cc(O)cc2c1O[C@](C)(CCC[C@H](C)CCC[C@H](C)CCCC(C)C)CC2 | -6.42%
Cc1ncc(COP(=O)(O)O)c(C=O)c1O | 3.77%
CC1(C)[C@@H]2CC[C@@]1(C)C(=O)C2 | 6.35%
O=C(O)COc1nn(Cc2ccccc2)c2ccccc12 | 10.4%
O=S(=O)(O)NC1CCCCC1 | 5.79%
COc1ccc(S(=O)(=O)Nc2nnc(CC(C)C)s2)cc1 | 15.9% and -5.44%
O=C1OC(OC(=O)c2cccnc2Nc2cccc(C(F)(F)F)c2)c2ccccc21 (stereo not drawn) | 2.45%
CC1(C)CO[C@@H](CC(=O)O)CN1 | 5.08%
O=Cc1ccccc1C=O | 5.64%
O=C(O)[C@@H]1CSCN1 | -0.798%
CC(=O)Nc1ccc(/C=N/NC(N)=S)cc1 | 6.45% and 8.83%
Cc1cccc(Nc2cc(Cl)nc(SCC(=O)O)n2)c1C | 13.9%
NCC(=O)CCC(=O)O | -2.04%
O=c1cc[nH]c(=S)[nH]1 | 6.46%
O=C(O)c1ccccc1-c1ccc(C(F)(F)F)cc1 | 19.8%
CC(=O)CCC(=O)O | -7.9%
OCC(O)CN1CCN(c2ccccc2)CC1 (stereo not drawn) | 10.4%

From PubChem BioAssay (NCATS)
